The list is not random: actives were taken first. Their share in the collection is about 7.9%.
HT1080 IDH1KD tx = HT-1080 IDH1 knockdown cell toxicity (counter line); 2% of 360,000 active; Potency, µM (titrated, usually from 46.1 µM), for inactives: top-dose activity, negative = toxicity, hits mostly cytotoxic; AID 686971; HT-1080 IDH1 knockdown viability, ATP luminescence, 48 h;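 note: 0% = DMSO wells and -100% = cell-free medium wells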
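Viability of IDH1-knockdown HT-1080 fibrosarcoma cells was assessed by CellTiter-Glo after 48 h at 37 °C with titrated compound; concentration-effect curves were classified by fit quality and response size.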
SW480 rerep = induces DNA re-replication in SW480 colon adenocarcinoma cells | SW480 DNA re-replication, Hoechst DNA content imaging, 48 h | Potency, µM (highest dose often 46.1 µM), inactives show at the top dose re-replication activation, usual class: activators | 1.8% of 340,000 active; note: % of control where 0% means no effect; nearly all actives have a fitted effect of over 55% in size
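Treated cells incubate 48 hr (37 C, 5% CO2), are stained 40 min with Hoechst, and nuclear fluorescence is enumerated; a rise in nuclei with high DNA signal marks re-replication.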
MCF10A rerep = inducers of DNA re-replication in MCF 10A breast cells | 2.9% of 350,000 active | Potency, µM (series often up to 46.1 µM), for the others: at the highest dose activity, positive = re-replication, usual class: activators | MCF 10A DNA re-replication, Hoechst nuclear intensity, 48 h; note: % of control where 0% means no effect; nearly all actives have a fitted effect of over 50% in size
KB-V1 cytotox = kills drug-selected multidrug resistant KB-V1 cells; KB-V1 MDR cells viability, CellTiter-Glo, 72 h; Potency, µM (doses to about 46.1 µM), usual class: cytotoxic; 3.4% of 400,000 active; AID 1347076; note: % is set by controls: 0 for no effect and ±100 for the full control effect; nearly all actives have a fitted effect of over 60% in size
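Drug-selected KB-V1 cells, grown in DMEM lacking phenol red with 10% FBS, receive compound titrations; after three days at 37 degrees C, surviving cell ATP is quantified by CellTiter-Glo luminescence and responses normalized and curve-fitted.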
KB-3-1 tox = KB-3-1 parental cell cytotoxicity | 1.4% of 400,000 active | Potency, µM (highest dose often 46.1 µM), most hits filed as cytotoxic | KB-3-1 viability, CellTiter-Glo ATP luminescence, 72 h | AID 1347075; note: % is set by controls: 0 for no effect and ±100 for the full control effect; nearly all actives have a fitted effect of over 60% in size
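Using CellTiter-Glo luminescence, growth of non-resistant KB-3-1 adenocarcinoma cells is assessed 72 h after pin-tool compound addition at 37 °C. Normalized responses across the concentration series yield fitted curves.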
HT1080-NT tox = kills 2HG-producing HT-1080-NT fibrosarcoma cells | 1.6% of 360,000 active | Potency, µM (series often up to 46.1 µM), without a hit: at the highest dose activity, negative = less viability, actives largely listed as cytotoxic | AID 686970 | HT-1080-NT fibrosarcoma viability, CellTiter-Glo ATP luminescence, 48 h;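 note: NT is the 2HG producing partner of a matched IDH1 knockdown line; 0% = DMSO-treated cells and -100% = media-only wells without cells; nearly all actives have a fitted effect of over 55% in size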
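HT-1080-NT fibrosarcoma cells (2HG-overproducing), 750 cells/well in RPMI with 5% FBS, dosed after 2 h and incubated 48 h at 37C. CellTiter-Glo luminescence normalized to DMSO and no-cell wells; concentration-response curves fitted and classed.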
Active calls of the source: *; i = inactive; ? = inconclusive; / = no result given; ! = a repeat was not active; [ ] = remark or other dose. Calls come from the whole dose curve; as a rule, active = well fitted curve in the direction sought with a large enough effect; inconclusive = small, poorly fitted or top-dose-only effect, or another doubt; inactive = no such curve, though single readings can be large; an effect the other way counts as inactive or inconclusive. Potency is the fitted concentration of half-maximal effect.

SMILES	HT1080 IDH1KD tx	SW480 rerep	MCF10A rerep	KB-V1 cytotox	KB-3-1 tox	HT1080-NT tox
COc1ccc(CNC(=O)c2c(N)n(CCCN3CCOCC3)c3nc4ccccc4nc23)cc1	?	2.59µM*	?	?	i	?
CC1CCCCC1NC(=O)COC(=O)c1c2c(nc3ccccc13)/C(=C\c1ccco1)CC2 (configuration not stated)	-5.9%	?	18.4µM*	i	i	-20.0%
O=C(CSCc1c(Cl)cccc1Cl)Nc1ccc2c(c1)OCCO2	-5.7%	?	-29.7%	10.3µM*	?	4.2%
c1ccc2c(c1)oc1c(NCC3CCCO3)ncnc12 (configuration not stated)	-11.1%	-5.2%	-1.4%	16.4µM*	i	-1.7%
CCOc1ccc(CCNC(=O)CSc2nn(-c3ccc(C)c(Cl)c3)c(=S)s2)cc1OCC	13.1%	-0.6%	?	6.51µM*	i	9.4%
CCN1C(=O)/C(=C\c2ccncc2)SC1=Nc1ccc(C)c(C)c1	-15.9%	-1.0%	?	14.6µM*	?	-1.6%
CC(C)CC1NC(=O)N(CC(=O)Nc2cccc(Br)c2)C1=O (configuration not stated)	-3.9%	-9.1%	20.6%	i	i	-11.5%
CC(=O)NC1=C(C#N)C(c2ccccc2)c2c(ccc3ccccc23)O1 (configuration not stated)	14.6µM*	?	1.84µM*	6.51µM*	18.4µM*	?
CCn1nc(C)cc1C(=O)Sc1cccc(Br)c1	20.6µM*	-13.9%	?	i	i	13µM*
COc1cc2ncnc(Nc3ccc4c(c3)OCO4)c2cc1OC	6.9%	-0.9%	5.4%	i	i	16.8%
O=C(OCCN=C1NS(=O)(=O)c2ccccc21)c1ccncc1	0.5%	-11.8%	19.3%	i	i	1.3%
CC(=O)Nc1cc(-c2nc3ccccc3s2)ccc1C	/	/	/	i	i	/
COc1ccc(NC(=O)N2CCCC2C(=O)NCCc2ccccc2)cc1 (configuration not stated)	10.9%	?	-1.2%	?	i	6.9%
Cc1[nH]c2ccccc2c(=O)c1CN1CCCCCC1	19.7%	2.3%	1.5%	?	i	-0.6%
COc1ccc(OC)c(C(=O)CN2CCN(S(=O)(=O)c3ccc(Br)cc3)CC2)c1	-2.5%	?	23.1µM*	i	i	-3.3%
CCC1(c2ccccc2)NC(=O)N(CC(=O)Nc2ccc(S(=O)(=O)Nc3ncccn3)cc2)C1=O (configuration not stated)	1.5%	-3.8%	-0.5%	i	i	1.0%
O=S(=O)(c1cc(Cl)c(Cl)cc1Cl)N1CCN2CCCC2C1 (configuration not stated)	-2.6%	0.366µM*	-8.6%	i	i	-13.8%
COc1cc(/C=C(/C#N)c2ccccc2)ccc1Oc1ccc([N+](=O)[O-])cn1	-7.5%	3.6%	19.0%	18.4µM*	i	?
CC(C)(C)NC(=O)C1CCN(C(=O)c2ccco2)CC1	7.0%	-10.2%	-12.8%	i	i	6.8%
C/C=C/C(=O)NCCc1ccc(OC)c(OC)c1	10.5%	-5.4%	8.3%	i	i	19.2%
O=C(Nc1ccc(N2CCN(C(=O)c3cccs3)CC2)cc1)c1ccccc1Cl	9.2µM*	23.1µM*	?	?	16.4µM*	?
COc1cc(C(=O)N2CCCN(c3nc4cc(C)ccc4cc3C#N)CC2)cc(OC)c1OC	0.3%	-5.0%	?	18.4µM*	i	-8.0%
Oc1ccccc1C(Nc1nccs1)c1ccc2cccnc2c1O (configuration not stated)	7.31µM*	-3.5%	?	11.6µM*	2.31µM*	?
Cc1ccc(NC(=O)c2cccc(-n3cnnn3)c2)cc1Cl	-0.8%	0.651µM*	?	i	i	-5.9%[9.24 µM]
CC(C)(C)NC(=O)NC(=O)CSc1nnc(-c2ccccc2F)n1N	-1.5%	-0.7%	-1.7%	i	i	0.9%
SMILES	HT1080 IDH1KD tx	SW480 rerep	MCF10A rerep	KB-V1 cytotox	KB-3-1 tox	HT1080-NT tox
O=C(Cc1ccc(Cl)cc1)Nc1cccc(S(=O)(=O)N2CCCCC2)c1	-10.1%	-6.9%	?	i	?	-0.2%
COc1cccc2c(=O)c3c(cnn3C)n(C)c12	-7.9%	23.8%	?	20.6µM*	i	-3.4%
COc1cc(-c2noc(C)c2-c2ccc3[nH]ccc3c2)cc(OC)c1OC	0.0366µM*	2.59µM*	?	1.84µM*!	1.84µM*	1.03µM*
CCCCNc1ccc2c3c(cccc13)C(=O)N(CCCC)C2=O	?	20.6µM*	7.31µM*	?	i	?
COc1ccccc1N1CCN(c2ncnc3c2oc2ccccc23)CC1	?	20.6µM*	3.26µM*	6.51µM*	5.8µM*	?
Cc1ccc(S(=O)(=O)N2CCCC2)cc1C(=O)NCc1ccccn1	4.0%	-6.8%	-1.2%	i	i	5.6%
Cn1c(=O)[nH]c2cc(-c3noc(-c4cccc(Cl)c4)n3)ccc21	/	/	/	i	i	/
Oc1ccc(C2C=C(c3ccc(F)cc3)Nc3ncnn32)cc1 (configuration not stated)	13.6%	10.3µM*	8.0%	i	i	-1.3%
CCc1cc(-c2cnnn2Cc2ccccc2)ccc1-c1cn(CC(C)C)nn1	?	/	/	10.3µM*	?	?
COC(=O)Cn1c(=O)c2c(nc(Br)n2Cc2ccccc2Cl)n(C)c1=O	-5.1%	-3.3%[9.22 µM]	-8.9%	i	i	-7.1%
COc1cc(/C=C2\CCC(C3CCCC3)C2=O)cc(OC)c1OC (configuration not stated)	-0.5%	-4.7%	21.6%	i	i	6.9%
O=C(O)c1ccc(-c2ccc(Cl)cc2Cl)o1	0.1%	3.7%	4.1%	i	i	0.8%
O=C(Cn1nnc2ccccc21)c1ccccc1	-5.3%	-11.3%	-29.1%	i	i	-6.8%
C=CCNC(=O)C(=O)NCCOc1ccccc1Cl	?	20.6µM*	?	i	7.31µM*	?
CC(=O)N1CCN(C(=O)c2cccc(S(=O)(=O)N3CCN(c4ccccc4)CC3)c2)CC1	-3.6%	-2.9%	2.7%	i	i	6.7%
Cc1c(C(=O)NCCC2=CCCCC2)oc2ccc(S(=O)(=O)N3CCOCC3)cc12	-28.2%	?	?	?	?	-9.2%
C[C@@H](NC(=O)[C@@H]1CCCN1C(=O)[C@@H]1CCCN1C(=O)c1cccc2ccccc12)c1ccccc1	2.3%	/	/	i	i	-2.3%
Fc1cccc(COc2ccccc2C(=S)N2CCCC2)c1	0.7%	-7.4%	-1.9%	?	i	2.8%
CCCCOc1ccc(-c2ncc(Cl)cn2)cc1	9.1%	4.7%	?	i	i	-2.3%
Fc1ccc(-c2nc3ccccn3c2NCc2ccc3c(c2)OCO3)cc1	-29.5%	?	11.2µM*	i	i	-7.2%

Screens from PubChem.
